The whole screen tested about 96,000 compounds, of which about 19,000 (20%) were called active.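 Rule for the calls: active = blocking of liver enzyme CYP2C9 beyond about 50% at 5 µM (limit read from the data); inactive = the rest.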 These entries were drawn from the full list.
Each compound was assayed against Cytochrome P450 2C9 (Homo sapiens) (UniProt P11712) (assay: blockers of cytochrome P450 2C9 activity – biochemical, luminescence, ADME assay, primary screen (AID 777)). Conditions: CYP2C9 Supersomes, luciferin-H conversion, at 5 µM, stronger effect = higher value.
Cytochrome P450 2C9 (Homo sapiens), sequence (P11712 whole entry, looked up): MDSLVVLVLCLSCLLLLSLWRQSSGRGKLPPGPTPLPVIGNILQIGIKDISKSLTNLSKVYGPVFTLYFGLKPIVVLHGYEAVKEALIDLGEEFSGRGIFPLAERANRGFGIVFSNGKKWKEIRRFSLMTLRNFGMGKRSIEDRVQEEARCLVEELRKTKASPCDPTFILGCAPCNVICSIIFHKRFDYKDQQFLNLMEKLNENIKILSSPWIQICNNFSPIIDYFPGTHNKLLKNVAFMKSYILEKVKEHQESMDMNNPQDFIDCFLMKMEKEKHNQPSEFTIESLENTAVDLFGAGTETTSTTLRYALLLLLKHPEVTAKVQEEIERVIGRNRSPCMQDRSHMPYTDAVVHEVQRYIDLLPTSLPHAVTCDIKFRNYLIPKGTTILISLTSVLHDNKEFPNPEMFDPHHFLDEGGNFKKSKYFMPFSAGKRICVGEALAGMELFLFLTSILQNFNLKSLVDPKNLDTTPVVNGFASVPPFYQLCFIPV

Structure (SMILES)	inhibition
O=C(Cc1ccccc1)N/N=C/c1ccc(Cl)cc1Cl	23.1% (inactive)
COc1ccc(NC(=O)CN2CCN(S(=O)(=O)c3ccc(F)cc3)CC2)cc1Cl	17.3% (inactive)
Cc1ccc(SCCN2C(=O)NC(C)(C)C2=O)cc1	68.6% (active)
Cn1c(-c2ccc(F)cc2)cnc1SCC(=O)NCc1ccco1	9.5% (inactive)
CCOC(=O)N1CCC(Nc2c(NCCN3CCN(c4cccc(Cl)c4)CC3)c(=O)c2=O)CC1	0.8% (inactive)
c1ccc(CCN2CN=C(Nc3nc4ccccc4o3)NC2)cc1	6.5% (inactive)
CS(=O)(=O)N(C(=O)NC(=O)NC1CCS(=O)(=O)C1)C1CCCCC1 (centres undefined)	9.2% (inactive)
Cc1[nH]n(-c2ccc([N+](=O)[O-])cc2)c(=O)c1C=NCCN1CCN(C(=O)c2ccccc2F)CC1	16.8% (inactive)
Cc1ccc(CNC(=O)C2CCCN2C(=O)NCc2ccccc2)cc1 (centres undefined)	-10% (inactive)
COc1ccc(C2SCCN2S(=O)(=O)c2ccccc2)cc1OC (centres undefined)	-107% (inactive)
Cc1cccc(NC(=O)c2cc(N3C(=O)CCC3=O)ccc2Cl)n1	20.2% (inactive)
O=C(Nc1ccccc1)c1cccnc1Nc1ccccc1	1.5% (inactive)
CCN1CCN(Cc2nc3c(c(=O)n(C)c(=O)n3C)n2CC(=O)c2ccccc2)CC1	29.8% (inactive)
O=C(NC1CC2CCCC(C1)N2C(=O)N1CCCCC1)C1CCCCC1 (centres undefined)	25.5% (inactive)
Cc1c(C(=O)NCC2CCCO2)sc2nc(-c3ccccc3)cn12 (centres undefined)	28.3% (inactive)
CSCCC(NC(=O)c1ccco1)C(=O)OCC(=O)Nc1ncc(Cl)c(C)c1Cl (centres undefined)	24.2% (inactive)
CCCCN(C)C(=O)c1ccc2c(c1)N(CC)C(=O)c1ccccc1S2(=O)=O	72.4% (active)
COc1ccc(Cc2nnc(NC(=O)Cc3cccs3)s2)cc1	24.4% (inactive)
O=C(Nc1ccc2ccccc2c1)Nc1ccc2snnc2c1	19.3% (inactive)
Cc1ccc(OCC(=O)N/N=C/c2ccncc2)cc1	86.7% (active)
CCOC(=O)c1nnn(-c2nonc2-n2cccc2)c1CN1CCC(C(=O)OCC)CC1	94.8% (active)
c1ccc2c(c1)OCC(CNc1ncnc3nc[nH]c13)O2 (centres undefined)	10.3% (inactive)
Cc1ccccc1-n1nc(C)c2cc(C(=O)NC3CC3)sc21	37.1% (inactive)
N#CCCN1CCN(S(=O)(=O)c2ccc(S(=O)(=O)NC3CC3)cc2)CC1	9.6% (inactive)

Structure (SMILES)	inhibition
CCc1nnc(NS(=O)(=O)c2ccc(N=Cc3c(C)[nH]n(-c4ccc(C)cc4)c3=O)cc2)s1	17% (inactive)
O=C(Nc1ccccc1)c1nnsc1S(=O)(=O)c1ccc(Cl)cc1	74.9% (active)
O=C(CCSc1ccccc1)NCCSc1ccccn1	41.7% (inactive)
O=C(Nc1ccccc1)c1ccc2nsnc2c1	7.6% (inactive)
Cc1ccc(-c2noc(CSc3nnnn3-c3ccccc3)n2)cc1	85.5% (active)
COc1ccc(CC(=O)n2nc(-c3cccnc3)nc2N)cc1	9% (inactive)
Cc1nn(-c2ccccc2)c2sc(C(=O)N(Cc3ccco3)C(C)C(=O)NC(C)(C)C)cc12 (centres undefined)	65.2% (active)
O=C1CCC(C(=O)Nc2ccc(OC(F)F)cc2)N1 (centres undefined)	1.2% (inactive)
CS(=O)(=O)Nc1cccc(C2=NN(S(=O)(=O)c3ccccc3)C(c3cccs3)C2)c1 (centres undefined)	89.1% (active)
Cn1c2c(c(=O)n(C)c1=O)C(c1cccc([N+](=O)[O-])c1)Nc1ccccc1O2 (centres undefined)	50.4% (active)
CCCCC(CC)C(=O)Nc1ccc(Cl)cn1 (centres undefined)	7.6% (inactive)
O=C(NCc1ccco1)C1CCCN(S(=O)(=O)c2ccccc2)C1 (centres undefined)	30.4% (inactive)
CCC1SC2=NCCN2C1(O)c1ccc(Cl)cc1 (centres undefined)	30.8% (inactive)
CSCC[C@H](NC(=O)NCCc1ccc(F)cc1)C(=O)O	14.5% (inactive)
O=C(COc1ccccc1F)NC1CC1	-15.2% (inactive)
CCOc1ccc(C(=O)N(Cc2ccc(N(C)C)cc2)C2CCS(=O)(=O)C2)cc1 (centres undefined)	65.3% (active)
CCOCCc1c(O)nc(SCC(=O)NCc2ccco2)[nH]c1=O	-8.3% (inactive)
CCCNC(=O)C1CC(=O)N(c2ccc(OCC(=O)Nc3cccc(C)c3C)cc2)C1 (centres undefined)	22.1% (inactive)
COC(=O)CCNc1ccc2c(c1)OCCO2	-2.2% (inactive)
COc1ccc(OC)c2[nH]c(=O)c(CCNC(=O)C(C)(C)C)cc12	-7% (inactive)
CCCCOC(=O)Nc1sc2nc(C)cc(C)c2c1-n1cccc1	37.4% (inactive)
Cc1ccc(C2C(C#N)C(C#N)N3CCCN23)cc1 (centres undefined)	-8.1% (inactive)
O=C(CCc1ccccc1)NCc1cccnc1	15.7% (inactive)
Cc1nn(-c2ccccn2)c2c1C(c1ccncc1)C1=C(CC(C)(C)CC1=O)N2 (centres undefined)	79.7% (active)

Structure (SMILES)	inhibition
c1cncc(-c2nnc3n2C2(CCCCC2)Cc2ccccc2-3)c1	11.2% (inactive)
COc1cccc(CN2C(=O)CCC2(C)C(=O)NC2CCCCCC2)c1 (centres undefined)	-58.7% (inactive)
COc1ccc(NS(=O)(=O)c2ccc(NC(=S)NC(=O)CC(C)C)cc2)cc1	54.8% (active)
COc1ccc(S(=O)(=O)N(CCCN2CCCC2=O)Cc2cc3c(C)ccc(C)c3[nH]c2=O)cc1	85.6% (active)
CC(C)(C)c1cc2cccnc2n1Cc1cccc(F)c1	6.5% (inactive)
Nc1c(C(=O)NCc2ccccc2)nnn1Cc1cccc(Cl)c1	19.3% (inactive)
O=C1C(Cl)=C(N2CCOCC2)C(=O)N1c1ccccc1	5% (inactive)
Cc1cccc(NC(=O)c2ccc(OCC(=O)NCc3ccccc3)cc2)c1C	-9.9% (inactive)
O=C(Nc1nnc(CCc2ccccc2)s1)C1CCCO1 (centres undefined)	16.3% (inactive)
Cc1cc(C)c(S(=O)(=O)NCCCN2CCOCC2)cc1Br	-101% (inactive)
N#CCSc1nc2ccc(N3CCOCC3)cc2c(=O)n1CCc1ccccc1	30.9% (inactive)
COc1ccc(NS(=O)(=O)c2ccc(NC(C)=O)cc2)cc1OC	-8.7% (inactive)
CCCOc1ccc(N2CC(C(=O)Nc3ccccn3)CC2=O)cc1 (centres undefined)	8.9% (inactive)
COc1ccccc1CNC(=O)c1ccc(SC)cc1OC	-50.7% (inactive)
COc1cc(C(=O)N(Cc2ccc(N(C)C)cc2)C2CCS(=O)(=O)C2)cc(OC)c1OC (centres undefined)	5.2% (inactive)
O=C(NCCOc1ccccc1)c1ccccc1	-2.4% (inactive)
CCCn1nnnc1NC(=O)COc1ccc(Cl)cc1C	46.7% (inactive)
O=S(=O)(c1cccs1)N1CCN(Cc2ccccc2)CC1	69.5% (active)
O=C(Nc1cc(-c2nn(CC(=O)N3CCCCC3)c(=O)c3ccccc23)ccc1N1CCOCC1)c1ccc(Cl)cc1	0.2% (inactive)
CC(=O)c1cc(NC(=O)c2ccccc2)c(=O)oc1/C=C/N(C)C	46.8% (inactive)
CSc1nc2nc3c(c(=O)n2[nH]1)CCC3	-13.2% (inactive)
COC(=O)/C=C/C(=O)NCc1ccco1	1.2% (inactive)
COc1ccc(C(=O)CSc2n[nH]c(N)n2)cc1	2.8% (inactive)
Cc1ncc(CC(=O)n2cc(C(=O)c3cc(Cl)ccc3O)cn2)s1	81.1% (active)

Structure (SMILES)	inhibition
CC1CC(C)CN(S(=O)(=O)c2cccc(C(=O)N3C(=O)c4cccc(N)c4C3=O)c2)C1 (centres undefined)	13.8% (inactive)
OC(C#CCN1CCOCC1)(c1ccccc1)C1CCCCC1 (centres undefined)	30% (inactive)
CCCCCCn1c(SCC(=O)c2ccccc2)nc2c1c(=O)[nH]c(=O)n2C	18.7% (inactive)
O=C(O)c1ccc(NS(=O)(=O)c2cccc3nsnc23)cc1	-5.5% (inactive)
C=C1c2cc(CC)ccc2NC(=O)N1c1ccc(C)cc1	10.6% (inactive)
CC(C)CNC(=O)COC(=O)/C=C/c1ccccc1[N+](=O)[O-]	-41.6% (inactive)
Cc1nc2ccccc2c2oc(C(=O)NCCCN3CCC(C)CC3)cc12	7.6% (inactive)
COc1cccc(-c2cnc(OC(C)(C)C)nc2OC(C)(C)C)c1	6.8% (inactive)
Cc1cccc(C)c1NC(=O)c1ccc(CN2CCc3ccccc3C2)cc1	-5.8% (inactive)
CCSC1(SCC)N=C(N)C2(C#N)C(c3ccccc3)NC(C)=CC12C#N (centres undefined)	6.1% (inactive)
COc1ccc(OC)c(S(=O)(=O)Nc2ccccc2F)c1	57.6% (active)
O=C(CSc1nnc(-c2ccco2)n1CC1CCCO1)c1ccccc1 (centres undefined)	-3.9% (inactive)
COc1ccc2c(c1)OC(O)(C(F)(F)C(F)F)CC2=O (centres undefined)	78.5% (active)
COc1ccc(C2Nc3ccccc3C(=O)N2Cc2ccccc2)cc1Cn1nnc2ccccc21 (centres undefined)	93.5% (active)
CCn1c(SCCC(C)C)nnc1-c1c[nH]c2ccccc12	1.7% (inactive)
O=C(CCl)NNc1cccc(Cl)n1	10.1% (inactive)
CCOC(=O)C1CCN(C(=O)C2CCN(S(=O)(=O)CC)CC2)CC1	-14.3% (inactive)
N#CCSc1nc2c(c(=O)n1Cc1ccccc1)C1(CCCC1)Cc1ccccc1-2	36.9% (inactive)
CCOC(=O)N1CCN(Cc2oc(CO)cc(=O)c2O)CC1	-4.5% (inactive)
COc1cccc(-c2nnc(NC(=O)c3ccc(S(=O)(=O)N(CC(C)C)CC(C)C)cc3)o2)c1	58.9% (active)
CC1(C)Cc2cccc(OCC(N)=O)c2O1	-6.4% (inactive)
C=CCn1c(Cn2nnc3ccccc32)nnc1SCC(=O)N/N=C/c1cc(Br)cc(OC)c1O	54% (active)
